Measured values taken from PubChem BioAssay (NCI).
This is part of a sample that, as a whole, favours compounds with a hit. Of some 83,000 tested, about 20% had one in any assay.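 Growth was measured after 48 h exposure to one concentration of compound in 96-well plates. Values under 10 count as active.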 Unmarked numbers belong to inactive results. Active and inactive are the calls of the source.

Each molecule was assayed on HL-60(TB) leukemia (assay: NCI-60 one-dose screen, 48 h (100 = growth as untreated, 0 = no growth, -100 = all killed)). Details: 10 µM unless noted.
For `O=S(=O)(Nc1ccc(Cl)c(F)c1)c1ccc(-c2cnc(C3CC3)o2)cc1`, the growth was 0.942% (active).
For `CC1=CCC(OC(=O)C(C)(C)CCC(O)(C(=O)OC2(C(C)C)CCC3(C)OC3C2)C(C)C)(C(C)C)CC1` (stereo unspecified), the growth was -43.1% (active).
`COc1ccc(-c2cn3c(ccc4ccccc43)n2)cc1` was tested, and the growth was 109%.
`C/C(=N\NC(=O)c1ccncc1)c1ccc(N)cc1` was tested, and the growth was 90.2%.
In the case of `COc1cccc(Cc2cc(-c3ccccc3)nn(CC(=O)c3ccccc3)c2=O)c1`, the growth is reported as 69.4%.
Molecule `CC(C)c1ccc(C(=O)OCCCl)cc1` has a growth of 85.5%.
`CCc1ccccc1-n1c(-c2ccc(OC)cc2)cc(-c2ccc(OC)cc2)c(C#N)c1=O` was tested, and the growth was 121%.
`Cc1cc(Cc2cc(C)cc(C(C)(C)C)c2O)c(O)c(C(C)(C)C)c1` gave a growth of 59.3%.
`CCOC(=O)C(C#N)C1CCCCC1` (stereo unspecified) was tested, and the growth was 67.5%.
`COc1ccc(-c2cc(NC(=O)Nc3ccc4ncsc4c3)no2)cc1` gave a growth of 90.8%.
With `O=C1Nc2ccccc2/C1=C/C(=N/c1nnc(-c2ccccc2)s1)c1ccccc1` the growth was -32.9% (active).
Molecule `CCCCCCCCCCNC(=O)CCl` has a growth of 95.8%.
With `COc1ccc(C(=O)c2cc(OC)c(OC)c(OC)c2)cc1OC(=O)CCl` the growth was -34.4% (active).
Molecule `CN1CCN(C)c2cncc(Br)c2C1=O` has a growth of 96.4%.
`CCNC(=O)Oc1ccc(/C(=C(\C)c2ccc(Cl)cc2)c2ccc(OCCN(CC)CC)cc2)cc1` gave a growth of 23.9%.
Molecule `CC(C)CCSc1nc(Nc2ccccc2)c(C#N)c(-c2ccccc2)n1` has a growth of 76.5%.
